Compounds without any hit were thinned out: in the full panel of roughly 83,000, 20% have a hit.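 48-hour exposure, single concentration, 96-well plates; percent growth endpoint where 0 means no net growth. Active: below 10.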 Values without a mark were called inactive. Calls of active or inactive are those of the source.
How the values were obtained:
Test in all cases: NCI-60 one-dose screen, 48 h (100 = growth as untreated, 0 = no growth, -100 = all killed)
Conditions in all cases: 10 µM unless noted
[1] = tested on: T-47D breast
[2] = tested on: BT-549 breast
[3] = tested on: MDA-MB-435 melanoma
[4] = tested on: SW-620 colon
[5] = tested on: MCF7 breast
[6] = tested on: HCT-116 colon
[7] = tested on: HCC-2998 colon
[8] = tested on: KM12 colon

Structure (SMILES) | growth [1] | growth [2] | growth [3] | growth [4] | growth [5] | growth [6] | growth [7] | growth [8]
O=C(/C=C/c1cn(-c2ccccc2)nc1-c1cccc(Nc2ccnc3cc(Cl)ccc23)c1)c1ccc2c(c1)OCO2 | 93.3% | 100% | 69.6% | 95.9% | 81.1% | 83.8% | 102% | 94.1%
CN1CCN(Cc2ccc(NC(=O)c3ccc(C#N)c(C#Cc4cnc(N)c5ncccc45)c3)cc2C(F)(F)F)CC1 | 112% | 103% | 56% | 23.4% | 16.3% | -10.5% (active) | 112% | 13.5%
COc1ccc(-c2n[nH]nc2-c2cc(OC)c3c(c2)OCO3)cc1 | 53.7% | 15.6% | -74.7% (active) | 22.6% | 15.9% | 5.38% (active) | -3.69% (active) | 2.06% (active)
COc1cc(-c2n/c(=C\c3c(O)[nH]c4cc(Cl)ccc34)cc3c2=Nc2ccccc2-3)cc(OC)c1OC | 67.2% | 45.2% | 66.2% | 41.5% | 55.7% | 52.9% | 93.1% | 51.8%
CCCN(CCC)CC(O)COc1ccccc1C(=O)Nc1ccccc1 (centres undefined) | 97.1% | 87.1% | -21.1% (active) | 36.9% | 79.9% | 50.6% | 79.6% | 48.3%
CCOC(=O)c1c(NC(=O)c2ccccc2)sc2c(O)c(CN(CC)CC)ccc12 | 44.9% | 0.881% (active) | -55.4% (active) | 19.6% | 8.33% (active) | 7.59% (active) | 11.6% | 2.35% (active)
CCN(C(=O)Nc1cccc2ccccc12)c1ccccc1 | 88.1% | 108% | 105% | 107% | 97.8% | 106% | 103% | 108%
CCOC(=O)c1ccc(NCCC(=O)O)cc1 | 101% | 110% | 116% | 110% | 92.4% | 111% | 103% | 110%
Cc1cc(C)cc(NC(=O)Cn2nncc2CN2C(=O)CSC2=O)c1 | 99.9% | 101% | 103% | 99.7% | 93.4% | 107% | 108% | 110%
COc1ccc(Nc2ncccc2C(=O)NCc2cn(Cc3cc(OC)cc(OC)c3)nn2)cc1 | 93.6% | 98.4% | 106% | 105% | 104% | 94.8% | 103% | 102%
O=c1cc(-c2ccc3c(c2)OCCO3)oc2cc(Cl)ccc12 | 1.86% (active) | 81.4% | 7.43% (active) | 28.6% | 77.8% | -1.49% (active) | 66.2% | 21.3%
COc1ccc(C2=NN(C=O)C(c3ccc(OS(=O)(=O)c4ccc(C)cc4)c(OC)c3)C2)cc1 (centres undefined) | 40.3% | 46.4% | 14.1% | 48.3% | 40.2% | 45.8% | 74.1% | 54.5%
Cc1cc(-c2nnc(/C=C/c3ccc4c(c3)OCO4)o2)n[nH]1 | 60.9% | 35.1% | -25.4% (active) | 25.5% | 31.7% | 48.1% | 75.8% | 36.1%
O=c1cc(N2CCOCC2)oc2c(-c3ccc4c(c3)OCCO4)csc12 | -15% (active) | 5.39% (active) | 14.7% | 37.6% | 7.92% (active) | 14.4% | 33.2% | 31.7%
c1ccc2c(c1)cnc1ccccc12 | 96.8% | 106% | 102% | 98.5% | 94.3% | 100% | 101% | 102%
Clc1ncnc2scc(C3COc4ccccc4O3)c12 (centres undefined) | 78.2% | 70% | 97.5% | 93.3% | 76.7% | 86.2% | 87.7% | 104%
Cc1cc(C)c2c(n1)sc1c(Nc3ccc(O)cc3)ncnc12 | 39.6% | 50.6% | 36.6% | 45.6% | 20.3% | 29.2% | 63.3% | 50.3%

Structure (SMILES) | growth [1] | growth [2] | growth [3] | growth [4] | growth [5] | growth [6] | growth [7] | growth [8]
CCCCCCCCCCCC1=NC(C)(C)CN1C(C)(C)CO | 45.3% | 76.6% | -25.2% (active) | 10.8% | 24.3% | 8.08% (active) | -75.5% (active) | -10.2% (active)
CC(C)CC(NC(=O)OCC1c2ccccc2-c2ccccc21)C(=O)O (centres undefined) | 95.8% | 97% | 93.7% | 116% | 89.4% | 103% | 112% | 106%
Cc1cc(C)c2c(n1)sc1c(Nc3ccc(Cl)cc3Cl)ncnc12 | 36.8% | 44% | 36% | 44.6% | 19.8% | 24.9% | 58.6% | 49.8%
CCCCCNCCCCCNc1cc(OC)cc2cccnc12 | 68.1% | 69.2% | 103% | 90.9% | 50.6% | 63.5% | 93.4% | 103%
CC1=C(O)C(=O)C(c2c(C)cc(C)c(Br)c2C)=C(O)C1=O | 83.3% | 73.1% | 73.2% | 85.5% | 56.5% | 54.4% | 63% | 67.7%
C=CCn1c(C)nc2cc(Nc3nc(N4CCCC4)nc4nc[nH]c34)ccc21 | 45% | -33.6% (active) | 9.16% (active) | 40.8% | 73.5% | -40.2% (active) | 76.4% | 13.1%
CCCCn1c(C)nc2ccc(Nc3nc(Cl)nc4nc[nH]c34)cc21 | 33.9% | 47.8% | 77.2% | 78.6% | 76.5% | 67.7% | 94% | 77.5%
CN1CCN(Cc2ccc(NC(=O)c3cncc(C#Cc4cnc5cccnn45)c3)cc2C(F)(F)F)CC1 | 30.7% | 6.96% (active) | 1.81% (active) | -3.38% (active) | 3.61% (active) | 3.88% (active) | 9.55% (active) | -12.3% (active)
Cc1ccc(NC(=O)c2nc(S(C)=O)oc2-c2ccc(F)cc2)cc1Nc1nccc(-c2cccnc2)n1 (centres undefined) | 40% | 26.9% | 82.5% | 8.58% (active) | 50.7% | -53.3% (active) | 97.5% | 50.1%
CCN(CC)c1ccc(C(=N)c2ccc(N(C)C)cc2)cc1 | -13.6% (active) | 28.9% | 2% (active) | -18.6% (active) | 2.36% (active) | 1.67% (active) | 15.4% | -8.02% (active)
O=C(/C=C/c1cc([N+](=O)[O-])ccc1Cl)c1ccccc1 | 72.3% | 86.3% | 86% | 6.41% (active) | 20.6% | -100% (active) | 103% | 5.35% (active)
COc1cc(C2Nc3ccccc3S2)cc(CN2CCOCC2)c1O (centres undefined) | 88.4% | 84.9% | 0.594% (active) | 50.7% | 50.6% | 53.2% | 86.4% | 55.4%
COc1ccc2[nH]c(O)c(/C=c3/ccc4c(c3)N=C(c3ccc(F)cc3)N=4)c2c1 | 28.3% | 26.7% | 57.8% | 41.3% | 41.7% | -22.6% (active) | 104% | 74.9%
COc1ccc(Br)c2ccccc12 | 97.9% | 123% | 105% | 106% | 100% | 108% | 104% | 109%
CCOC(=O)C1=C(C)NC(SCc2nnc(-c3ccc(Cl)cc3)o2)=NC1c1ccc(Cl)cc1 (centres undefined) | 49.9% | 75.3% | 69.6% | 85.9% | 49% | 46.2% | 79.9% | 69.8%
Cc1ccc2nc(CN(CCN(Cc3nc4ccc(C)cc4[nH]3)Cc3nc4ccc(C)cc4[nH]3)Cc3nc4ccc(C)cc4[nH]3)[nH]c2c1 | -93% (active) | -98.2% (active) | -92.6% (active) | -85.9% (active) | -95% (active) | -96.3% (active) | -65% (active) | -95.9% (active)

Reference: PubChem BioAssay (NCI)
